From PubChem BioAssay (NCI) come the findings set out here.

Compounds without any hit were thinned out: in the full panel of roughly 79,000, 15% have a hit. Values without a mark were called inactive. Activity calls are given as the source filed them. Cut-off read from the data, not from the text of the source: active = growth inhibition above about 70%; inactive = the rest.

Assay [1] in a line: NCI Yeast Anticancer Drug Screen. Data for the rad50 strain (AID 155).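 Note: 0% = growth of vehicle-only cultures of the same strain.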 The note with it: S. cerevisiae rad50 strain growth inhibition; at 50.0 µM; hits give high values. Put shortly:
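Genetically altered yeast (DNA repair pathway); compound treatment; growth inhibition vs vehicle ctrl.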

Assay [2] in a line: NCI Yeast Anticancer Drug Screen. Data for the mec2-1 strain (AID 157). The note with it: S. cerevisiae mec2-1 strain, at 50.0 µM, hits give high values. Put shortly:
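Using mec2-1 yeast: add compound, measure growth, express inhibition versus vehicle-treated cultures.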

Assay [3] in a line: NCI Yeast Anticancer Drug Screen. Data for the sgs1 mgt1 strain (AID 161).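 Note: 0% = growth of cultures given vehicle only.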 The conditions noted are these: S. cerevisiae sgs1 mgt1 strain, at 50.0 µM, hits give high values. The essentials:
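Compounds are added to genetically altered yeast, and growth is compared with cultures given vehicle alone to give percent inhibition.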

Assay [4] can be described thus: NCI Yeast Anticancer Drug Screen. Data for the cln2 rad14 strain (AID 165).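 Note: 0% = growth equal to vehicle treated cultures.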 The conditions noted are these: S. cerevisiae cln2 rad14 strain, at 50.0 µM, hits give high values. The essentials: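 Yeast strain cln2 rad14, bearing defects in cell cycle control and DNA repair, serves as the test system; values reflect growth inhibition compared with vehicle.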
The nature of assay [5]: NCI Yeast Anticancer Drug Screen. Data for the bub3 strain (AID 167). The conditions noted are these: S. cerevisiae bub3 mutant strain, at 50.0 µM, hits give high values. The essentials: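 Yeast carrying a defined mutation is treated with each compound, and growth is compared with that of vehicle-exposed cells to give inhibition.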
Assay [6] is described as follows: NCI Yeast Anticancer Drug Screen. Data for the mlh1 rad18 strain (AID 175). The note with it: S. cerevisiae mlh1 rad18 strain growth inhibition; at 50.0 µM; hits give high values. Put shortly: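 Steps: expose repair-defective yeast to compound; measure growth; express inhibition against vehicle-treated controls.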

As to `O=C1OC(c2ccccc2)=N/C1=C/N1CCCC1C(=O)O` (stereo not given), the growth inhibition is -1% in assay [1]; 5.6% in assay [2]; 15.9% in assay [3]; 10.1% in assay [4]; -4.4% in assay [5]; -6.3% in assay [6].

In the case of `O=C(O)C(SSC(C(=O)O)(c1ccccc1)c1ccccc1)(c1ccccc1)c1ccccc1`, the growth inhibition in assay [1] is 71.8% (active); in assay [2] it was 21.5%; in assay [3], 54.6%; in assay [4] it was 36%; in assay [5], 12%; in assay [6], 38%.

Regarding `O=c1c2c3c(sc2nc2n1N=CN(c1ccc(Cl)cc1)C2)CCCC3`, the growth inhibition in assay [1] is 8.7%; in assay [2], 6%; in assay [3], 7.7%; in assay [4], -5.45%; in assay [5], -4.7%; in assay [6], -32%.

With `OCC(O)C(O)C(O)C(O)CN=Cc1ccccc1O` (stereo not given), the growth inhibition in assay [1] was -19.8%; in assay [2], 7.9%; in assay [3], -10.7%; in assay [4] it was 2.8%; in assay [5] it was -19.6%; in assay [6], -4.45%.

For `Cc1ccc2ccccc2c1Cc1c(C=O)[nH]c(=S)[nH]c1=O`, the growth inhibition in assay [1] is 94.7% (active); in assay [2], 90.8% (active); in assay [3] it was 97% (active); in assay [4] it was 82.5% (active); in assay [5], 90.5% (active); in assay [6], 98.8% (active).

For `CC(C)N(CCSC(=O)N1c2ccccc2Sc2cccnc21)C(C)C`, the growth inhibition in assay [1] is -2%; in assay [2], 0.8%; in assay [3], -18.9%; in assay [4], -12.3%; in assay [5] it was 1.45%; in assay [6], 1.6%.

As for `CCCCC1SC2=NCCN2C1(O)c1ccc(Cl)cc1` (stereo not given), the growth inhibition is 14.6% in assay [1]; 3.55% in assay [2]; 28.9% in assay [3]; 18% in assay [4]; 31.3% in assay [5]; 26.5% in assay [6].

Turning to `CCCCCC(=O)O`, the growth inhibition in assay [1] was -20.2%; in assay [2], -7.1%; in assay [3], -42.1%; in assay [4] it was 26.9%; in assay [5], -38.9%; in assay [6], 16.8%.

Turning to `COc1ccc2nc3cc(Cl)ccc3c(C=O)c2c1`, the growth inhibition in assay [1] was -0.15%; in assay [2], 7.65%; in assay [3], 5.75%; in assay [4], -35.8%; in assay [5], -4.3%; in assay [6], -2.25%.

Take `COC(=O)C1CCC(/C(C#N)=C2/CCC(C(=O)OC)[N-]2)=N1.COC(=O)C1CCC(/C(C#N)=C2/CCC(C(=O)OC)[N-]2)=N1.[Cu+2]` (stereo not given): the growth inhibition was -13.8% in assay [1]; -24.2% in assay [2]; 3.5% in assay [3]; -43.3% in assay [4]; -24.5% in assay [5]; 11.2% in assay [6].

Take `O=C(O)C(Cc1cccs1)C(=O)OCCc1ccccc1` (stereo not given): the growth inhibition was -4.95% in assay [1]; -6.45% in assay [2]; 1.05% in assay [3]; -10.8% in assay [4]; -13.7% in assay [5]; 21.7% in assay [6].

For `Clc1ccc(Cl)nc1`, the growth inhibition was -8.25% in assay [1]; -8.25% in assay [2]; -8.2% in assay [3]; -13.7% in assay [4]; 2.75% in assay [5]; 5.45% in assay [6].

Regarding `N#CC1CCCCC(=O)N1` (stereo not given), the growth inhibition is 3.55% in assay [1]; 2.2% in assay [2]; -2.05% in assay [3]; -3.6% in assay [4]; -1.2% in assay [5]; -1.55% in assay [6].

`N=c1ncn(Cc2ccccc2)c2nc[nH]c12`: the growth inhibition in assay [1] is -2.4%; in assay [2], 2%; in assay [3], 1.3%; in assay [4], -3.6%; in assay [5], 10%; in assay [6] it was -4%.

For `O=C(Nc1cc(C(=O)Nc2cccc(S(=O)(=O)O)c2)cc(C(=O)Nc2cccc(S(=O)(=O)O)c2)c1)c1cccc(C(=O)Nc2cc(C(=O)Nc3cccc(S(=O)(=O)O)c3)cc(C(=O)Nc3cccc(S(=O)(=O)O)c3)c2)c1`, the growth inhibition in assay [1] was -0.1%; in assay [2], -0.1%; in assay [3], -15.4%; in assay [4], 3.4%; in assay [5] it was 4.8%; in assay [6], -5.55%.

For the compound `O=c1oc2c(CN3CCOCC3)c(O)ccc2c2c1CCCC2`, the growth inhibition in assay [1] was 24.8%; in assay [2], 21.5%; in assay [3], 22.8%; in assay [4], 29.9%; in assay [5], 43.6%; in assay [6], 31.9%.

As to `CCCCn1c(=S)sc2ccccc21`, the growth inhibition in assay [1] is 15.2%; in assay [2], 4.45%; in assay [3] it was 20.8%; in assay [4], -50.5%; in assay [5] it was 21.7%; in assay [6], 22.4%.

`Cc1cc(C)c(/C=C/c2c(C)cc(C)cc2C)c(C)c1`: the growth inhibition is 9.25% in assay [1]; -12.9% in assay [2]; 4.2% in assay [3]; -26.4% in assay [4]; -4.45% in assay [5]; -0.5% in assay [6].

Regarding `Cc1ccnc(C2=C(O)c3ccccc3C2=O)c1`, the growth inhibition in assay [1] was 20%; in assay [2], 0.1%; in assay [3], -9.75%; in assay [4] it was 1.15%; in assay [5], -2.8%; in assay [6], 12.8%.

On to `CCCCn1cc(C(=O)O)c(=O)c2c3sccc3ccc21`, for which the growth inhibition in assay [1] was -24.1%; in assay [2], -35.8%; in assay [3] it was -8.95%; in assay [4], -5.15%; in assay [5], -9.5%; in assay [6], -26.1%.
